Test results taken from PubChem BioAssay (Tox21).
A number with no mark means an inactive call. Results filed as inconclusive are left out. Where a call stands in place of a potency, no number is given. The source made the active and inactive calls. Calls come from the whole dose curve.

Biological target: Acetylcholinesterase (Homo sapiens) (UniProt P22303)
Experiment: Acetylcholinesterase (AChE) small molecule antagonists: colormetric cell-based qHTS assay (AID 1347395); note: nearly all actives have a fitted effect of over 30% in size
Settings: SH-SY5Y cells AChE activity, colorimetric (Ellman); series mostly up to 115 µM
Outline: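 After overnight attachment at 37 C, SH-SY5Y cells get 30 min compound exposure; detection cocktail (acetylthiocholine, DTNB) then incubates 90 min at 37 C, and absorbance reflects AChE-generated thiocholine.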

Sequence of Acetylcholinesterase (Homo sapiens) (P22303 whole entry, looked up): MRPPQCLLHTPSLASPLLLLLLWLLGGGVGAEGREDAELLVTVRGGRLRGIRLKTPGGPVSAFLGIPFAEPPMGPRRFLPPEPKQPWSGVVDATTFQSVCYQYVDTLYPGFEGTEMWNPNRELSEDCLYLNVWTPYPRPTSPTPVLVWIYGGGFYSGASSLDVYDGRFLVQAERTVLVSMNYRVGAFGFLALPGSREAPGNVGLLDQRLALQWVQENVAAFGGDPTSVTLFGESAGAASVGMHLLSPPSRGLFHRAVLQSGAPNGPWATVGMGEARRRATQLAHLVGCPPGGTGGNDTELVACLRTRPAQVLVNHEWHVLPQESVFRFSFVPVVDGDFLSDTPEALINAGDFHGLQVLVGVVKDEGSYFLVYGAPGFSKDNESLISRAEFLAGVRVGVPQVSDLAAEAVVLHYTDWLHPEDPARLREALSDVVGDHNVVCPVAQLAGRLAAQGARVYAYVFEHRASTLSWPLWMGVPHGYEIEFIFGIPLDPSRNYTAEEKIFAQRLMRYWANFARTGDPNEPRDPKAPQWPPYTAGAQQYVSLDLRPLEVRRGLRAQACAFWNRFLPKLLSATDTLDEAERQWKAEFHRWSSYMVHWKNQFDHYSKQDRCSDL

Question: Which activity, negative = inhibition does the source give for `CN(C)c1ccc(/C=C/c2ccc([N+](=O)[O-])cc2)cc1` here?
Answer: Its activity, negative = inhibition is 3.64% [at 10.5 µM].

Question: `CC(CC(C)(C)C)CC(C)(C)CC(C)(C)C` (stereo not given) was tested. Which Potency did it give?
Answer: The Potency was “inactive”.

Question: `COc1ccc(CCC(C)=O)cc1` was tested. Which Potency did it give?
Answer: Its Potency is “inactive”.

Question: How did the Potency turn out when `CC1CCCNC1` (stereo not given) was run?
Answer: The Potency was “inactive”.

Question: How did the Potency turn out when `c1ccc(Oc2ccccc2)cc1` was run?
Answer: Its Potency is “inactive”.

Question: With `CCCc1c2oc(C(=O)O)cc(=O)c2cc2c(=O)cc(C(=O)O)n(CC)c12` as the molecule, how does the Potency read?
Answer: Its Potency is “inactive”.

Question: `CCCCCCCCCCCCSC#N` was tested. Which Potency did it give?
Answer: The Potency was “inactive”.

Question: Which Potency does the source give for `Cc1ccccc1C(OCCN(C)C)c1ccccc1` (stereo not given) here?
Answer: The Potency was “inactive”.

Question: How did the Potency turn out when `COC(=O)CCCC(=O)OC` was run?
Answer: The Potency was “inactive”.

Question: Which Potency does the source give for `CC1(C)O[C@@H]2C[C@H]3[C@@H]4CCC5=CC(=O)C=C[C@]5(C)[C@H]4[C@@H](O)C[C@]3(C)[C@]2(C(=O)CO)O1` here?
Answer: Its Potency is “inactive”.

Question: With `OCCc1ccccn1` as the molecule, how does the Potency read?
Answer: The Potency was “inactive”.

Question: With `Cc1cc(C(C)(C)C)c(O)c(C)c1CC1=NCCN1` as the molecule, how does the Potency read?
Answer: The Potency was “inactive”.

Question: How did the Potency turn out when `O=C(O)CCCCCCCC(=O)O` was run?
Answer: Its Potency is “inactive”.

Question: How did the Potency turn out when `CCCCCCCCC(CCCCCC)C(=O)O` (stereo not given) was run?
Answer: Its Potency is “inactive”.

Question: For `C/C=C/C(=O)C1=C(C)CCCC1(C)C`, which Potency is on record?
Answer: Its Potency is “inactive”.

Question: For `O=C1c2ccccc2C(=O)N1CO`, which Potency is on record?
Answer: The Potency was “inactive”.

Question: With `O=C(O)c1cc2ccccc2nc1C(=O)O` as the molecule, how does the Potency read?
Answer: The Potency was “inactive”.

Question: For `Clc1nc2ccccc2s1`, which Potency is on record?
Answer: Its Potency is “inactive”.

Question: How did the Potency turn out when `O=C(OCC1CO1)C1CCCCC1C(=O)OCC1CO1` (stereo not given) was run?
Answer: Its Potency is “inactive”.

Question: For `C=CC(=O)NC(C)C`, which Potency is on record?
Answer: The Potency was “inactive”.

Question: How did the Potency turn out when `SCCOCCOCCS` was run?
Answer: Its Potency is “inactive”.

Question: `CC(C)(C)c1ccc(S)cc1` was tested. Which Potency did it give?
Answer: Its Potency is “inactive”.

Question: For `CCCCCCCCS(=O)(=O)O`, which Potency is on record?
Answer: Its Potency is “inactive”.

Question: With `O=c1cc[nH]c(=O)[nH]1` as the molecule, how does the Potency read?
Answer: Its Potency is “inactive”.

Question: For `C=Cc1ccc(OC(C)=O)cc1`, which Potency is on record?
Answer: Its Potency is “inactive”.

Question: For `O=C(Cl)c1ccc(Cl)cc1Cl`, which Potency is on record?
Answer: The Potency was “inactive”.

Question: For `CC(=O)c1ccc(C)cc1`, which Potency is on record?
Answer: Its Potency is “inactive”.

Question: Which Potency does the source give for `CCCC/C=C/CCCCO` here?
Answer: The Potency was “inactive”.

Question: Which Potency does the source give for `CC(C)CC(C)CC(C)CC(C)COC(=O)c1ccccc1C(=O)OCC(C)CC(C)CC(C)CC(C)C` (stereo not given) here?
Answer: Its Potency is “inactive”.

Question: `CC(=O)c1ccccc1O` was tested. Which Potency did it give?
Answer: The Potency was “inactive”.

Question: For `CC1=CCC2CC1C2(C)C` (stereo not given), which Potency is on record?
Answer: The Potency was “inactive”.

Question: With `O=C(O)CN(CCCN(CC(=O)O)CC(=O)O)CC(=O)O` as the molecule, how does the activity, negative = inhibition read?
Answer: The activity, negative = inhibition was 0.786% [at 23.6 µM].

Question: Which Potency does the source give for `CCc1oc2ccccc2c1C(=O)c1cc(Br)c(O)c(Br)c1` here?
Answer: Its Potency is “inactive”.

Question: How did the Potency turn out when `CC(C)(C)CC(C)(C)c1ccc(O)c(-n2nc3ccccc3n2)c1` was run?
Answer: Its Potency is “inactive”.

Question: For `O=C(O)CC(C(=O)O)S(=O)(=O)O` (stereo not given), which Potency is on record?
Answer: Its Potency is “inactive”.

Question: `CN(C)C=O` was tested. Which Potency did it give?
Answer: Its Potency is “inactive”.

Question: `CC(Oc1c(Cl)cccc1Cl)C1=NCCN1` (stereo not given) was tested. Which Potency did it give?
Answer: Its Potency is “inactive”.

Question: `CC(=O)OC(C)c1ccccc1` (stereo not given) was tested. Which Potency did it give?
Answer: The Potency was “inactive”.

Question: Which Potency does the source give for `CCCCNC(=O)NS(=O)(=O)c1ccc(N)cc1` here?
Answer: Its Potency is “inactive”.

Question: Which Potency does the source give for `CC(CCC(=O)O)(c1ccc(O)cc1)c1ccc(O)cc1` here?
Answer: The Potency was “inactive”.

Biological target: Acetylcholinesterase (Homo sapiens) (UniProt P22303)
Experiment: Acetylcholinesterase (AChE) small molecule antagonists: enzyme-based qHTS assay (AID 1347397); note: nearly all actives have a fitted effect of over 55% in size
Settings: Potency: AChE enzyme activity inhibition; outcome: AChE enzyme activity inhibition; series mostly up to 115 µM
Outline: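 Recombinant human AChE, dispensed at 50 mU/mL, was preincubated with Tox21 10K compounds or DMSO vehicle for 30 min at room temperature. DTNB plus acetylthiocholine was then added, and thiocholine was measured colorimetrically after a further 10 min.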

Question: `CN(C)c1ccc(/C=C/c2ccc([N+](=O)[O-])cc2)cc1` was tested. Which activity change, negative = inhibition did it give?
Answer: Its activity change, negative = inhibition is 1.35% [at 10.5 µM].

Question: Which Potency does the source give for `CC(CC(C)(C)C)CC(C)(C)CC(C)(C)C` (stereo not given) here?
Answer: The Potency was “inactive”.

Question: How did the Potency turn out when `COc1ccc(CCC(C)=O)cc1` was run?
Answer: Its Potency is “inactive”.

Question: How did the Potency turn out when `CC1CCCNC1` (stereo not given) was run?
Answer: The Potency was “inactive”.

Question: Which Potency does the source give for `c1ccc(Oc2ccccc2)cc1` here?
Answer: The Potency was “inactive”.

Question: Which Potency does the source give for `CCCc1c2oc(C(=O)O)cc(=O)c2cc2c(=O)cc(C(=O)O)n(CC)c12` here?
Answer: The Potency was “inactive”.

Question: With `CCCCCCCCCCCCSC#N` as the molecule, how does the Potency read?
Answer: The Potency was “inactive”.

Question: `Cc1ccccc1C(OCCN(C)C)c1ccccc1` (stereo not given) was tested. Which Potency did it give?
Answer: The Potency was “inactive”.

Question: `COC(=O)CCCC(=O)OC` was tested. Which Potency did it give?
Answer: The Potency was “inactive”.

Question: With `CC1(C)O[C@@H]2C[C@H]3[C@@H]4CCC5=CC(=O)C=C[C@]5(C)[C@H]4[C@@H](O)C[C@]3(C)[C@]2(C(=O)CO)O1` as the molecule, how does the Potency read?
Answer: The Potency was “inactive”.

Question: With `OCCc1ccccn1` as the molecule, how does the Potency read?
Answer: Its Potency is “inactive”.

Question: How did the Potency turn out when `Cc1cc(C(C)(C)C)c(O)c(C)c1CC1=NCCN1` was run?
Answer: Its Potency is “inactive”.

Question: For `O=C(O)CCCCCCCC(=O)O`, which Potency is on record?
Answer: Its Potency is “inactive”.

Question: How did the Potency turn out when `CCCCCCCCC(CCCCCC)C(=O)O` (stereo not given) was run?
Answer: Its Potency is “inactive”.

Question: With `C/C=C/C(=O)C1=C(C)CCCC1(C)C` as the molecule, how does the Potency read?
Answer: The Potency was “inactive”.

Question: Which Potency does the source give for `O=C1c2ccccc2C(=O)N1CO` here?
Answer: Its Potency is “inactive”.

Question: How did the Potency turn out when `O=C(O)c1cc2ccccc2nc1C(=O)O` was run?
Answer: Its Potency is “inactive”.

Question: How did the Potency turn out when `Clc1nc2ccccc2s1` was run?
Answer: The Potency was “inactive”.

Question: How did the Potency turn out when `O=C(OCC1CO1)C1CCCCC1C(=O)OCC1CO1` (stereo not given) was run?
Answer: The Potency was “inactive”.

Question: For `C=CC(=O)NC(C)C`, which Potency is on record?
Answer: The Potency was “inactive”.

Question: For `SCCOCCOCCS`, which Potency is on record?
Answer: Its Potency is “inactive”.

Question: `CC(C)(C)c1ccc(S)cc1` was tested. Which Potency did it give?
Answer: Its Potency is “inactive”.

Question: How did the Potency turn out when `CCCCCCCCS(=O)(=O)O` was run?
Answer: The Potency was “inactive”.

Question: With `O=c1cc[nH]c(=O)[nH]1` as the molecule, how does the Potency read?
Answer: The Potency was “inactive”.

Question: How did the Potency turn out when `C=Cc1ccc(OC(C)=O)cc1` was run?
Answer: Its Potency is “inactive”.

Question: For `O=C(Cl)c1ccc(Cl)cc1Cl`, which Potency is on record?
Answer: The Potency was “inactive”.

Question: With `CC(=O)c1ccc(C)cc1` as the molecule, how does the Potency read?
Answer: The Potency was “inactive”.

Question: How did the Potency turn out when `CCCC/C=C/CCCCO` was run?
Answer: The Potency was “inactive”.

Question: `CC(C)CC(C)CC(C)CC(C)COC(=O)c1ccccc1C(=O)OCC(C)CC(C)CC(C)CC(C)C` (stereo not given) was tested. Which Potency did it give?
Answer: Its Potency is “inactive”.

Question: With `CC(=O)c1ccccc1O` as the molecule, how does the Potency read?
Answer: Its Potency is “inactive”.

Question: `CC1=CCC2CC1C2(C)C` (stereo not given) was tested. Which Potency did it give?
Answer: Its Potency is “inactive”.

Question: Which activity change, negative = inhibition does the source give for `O=C(O)CN(CCCN(CC(=O)O)CC(=O)O)CC(=O)O` here?
Answer: The activity change, negative = inhibition was 4.89% [at 23.6 µM].

Question: For `CCc1oc2ccccc2c1C(=O)c1cc(Br)c(O)c(Br)c1`, which Potency is on record?
Answer: The Potency was “inactive”.

Question: How did the Potency turn out when `CC(C)(C)CC(C)(C)c1ccc(O)c(-n2nc3ccccc3n2)c1` was run?
Answer: Its Potency is “inactive”.

Question: `O=C(O)CC(C(=O)O)S(=O)(=O)O` (stereo not given) was tested. Which Potency did it give?
Answer: The Potency was “inactive”.

Question: Which Potency does the source give for `CN(C)C=O` here?
Answer: Its Potency is “inactive”.

Question: How did the Potency turn out when `CC(Oc1c(Cl)cccc1Cl)C1=NCCN1` (stereo not given) was run?
Answer: Its Potency is “inactive”.

Question: With `CC(=O)OC(C)c1ccccc1` (stereo not given) as the molecule, how does the Potency read?
Answer: The Potency was “inactive”.

Question: How did the Potency turn out when `CCCCNC(=O)NS(=O)(=O)c1ccc(N)cc1` was run?
Answer: Its Potency is “inactive”.

Question: Which Potency does the source give for `CC(CCC(=O)O)(c1ccc(O)cc1)c1ccc(O)cc1` here?
Answer: Its Potency is “inactive”.
